# Results: paper PMC7862700, “An all-to-all approach to the identification of sequence-specific readers for epigenetic DNA modifications on cytosine”
# Tests used:
# Assay in all cases: DAPPL (digital affinity profiling via proximity ligation, sequencing); 10 mM Tris-HCl pH 7.5, 50 mM NaCl, 1 mM DTT, 4% glycerol, room temperature, 30 min; GST-TFs on glutathione beads, 16-mer random dsDNA library, 0.1% formaldehyde crosslink after washing; high values mean tight binding
# FLI1 = target: T1, FLI1 (Homo sapiens, UniProt Q01543 1-452); conditions: protein: recombinant; tags: N-terminal GST; dsDNA, one strand shown
# T1 sequence: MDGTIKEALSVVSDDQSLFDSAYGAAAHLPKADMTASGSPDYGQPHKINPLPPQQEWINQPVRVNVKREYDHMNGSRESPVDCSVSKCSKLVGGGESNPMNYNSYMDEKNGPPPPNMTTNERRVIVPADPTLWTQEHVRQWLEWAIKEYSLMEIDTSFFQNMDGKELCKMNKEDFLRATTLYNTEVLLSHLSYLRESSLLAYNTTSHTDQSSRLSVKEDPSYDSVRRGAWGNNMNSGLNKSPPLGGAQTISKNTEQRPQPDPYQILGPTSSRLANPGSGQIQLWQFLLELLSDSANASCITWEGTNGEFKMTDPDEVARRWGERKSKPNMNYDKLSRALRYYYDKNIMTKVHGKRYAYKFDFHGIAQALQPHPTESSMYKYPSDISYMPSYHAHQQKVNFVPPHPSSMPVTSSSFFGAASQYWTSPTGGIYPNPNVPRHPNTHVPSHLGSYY
# Outline: (§1)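 The binding signal reported is, for every hexamer, its read frequency for a factor over its read frequency for the tag-only sample. Reads came from pools of yeast-expressed, GST-fused human transcription factors on glutathione beads, barcoded with DNA and mixed with that sample, which were incubated with 200 nmole of a random double-stranded 16-mer DNA library in Tris/NaCl/DTT/glycerol buffer at room temperature for 30 min. After washing, the pools were crosslinked with 0.1% formaldehyde, proximity-ligated with BsaI/T4 ligase for 1 h at 37 °C, PCR-amplified and sequenced on an Illumina NextSeq500.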
# ELK1 = target: T2, ELK1 (Homo sapiens, UniProt P19419 1-428); conditions: protein: recombinant; tags: N-terminal GST; dsDNA, one strand shown
# T2 sequence: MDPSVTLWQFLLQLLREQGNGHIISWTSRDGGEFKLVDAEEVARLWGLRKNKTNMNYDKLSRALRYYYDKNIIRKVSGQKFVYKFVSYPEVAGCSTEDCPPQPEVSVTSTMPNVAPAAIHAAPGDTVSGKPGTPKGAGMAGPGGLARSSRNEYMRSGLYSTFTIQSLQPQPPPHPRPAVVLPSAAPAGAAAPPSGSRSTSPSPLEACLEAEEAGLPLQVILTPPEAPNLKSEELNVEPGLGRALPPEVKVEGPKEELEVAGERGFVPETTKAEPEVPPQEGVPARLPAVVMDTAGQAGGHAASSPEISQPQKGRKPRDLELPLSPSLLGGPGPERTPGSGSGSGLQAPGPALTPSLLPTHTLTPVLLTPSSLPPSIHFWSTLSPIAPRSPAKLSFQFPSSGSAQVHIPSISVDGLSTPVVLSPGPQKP
# Outline: as §1
# GABPA = target: T3, GABPA (Homo sapiens, UniProt Q06546 1-454); conditions: protein: recombinant; tags: N-terminal GST; dsDNA, one strand shown
# T3 sequence: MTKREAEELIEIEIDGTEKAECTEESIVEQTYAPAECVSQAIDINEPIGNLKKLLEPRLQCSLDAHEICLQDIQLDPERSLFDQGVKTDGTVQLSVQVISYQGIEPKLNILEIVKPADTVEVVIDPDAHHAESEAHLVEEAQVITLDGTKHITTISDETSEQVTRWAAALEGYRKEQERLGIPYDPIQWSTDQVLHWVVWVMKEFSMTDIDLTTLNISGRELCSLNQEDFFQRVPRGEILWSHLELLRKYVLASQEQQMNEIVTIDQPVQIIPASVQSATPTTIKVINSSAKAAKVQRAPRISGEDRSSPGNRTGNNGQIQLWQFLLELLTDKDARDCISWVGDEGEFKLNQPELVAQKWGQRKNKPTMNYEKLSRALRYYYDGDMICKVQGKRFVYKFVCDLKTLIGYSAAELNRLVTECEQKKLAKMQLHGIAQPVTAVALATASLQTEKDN
# Outline: as §1
# ERG = target: T4, ERG (Homo sapiens, UniProt P11308 1-479); conditions: protein: recombinant; tags: N-terminal GST; dsDNA, one strand shown
# T4 sequence: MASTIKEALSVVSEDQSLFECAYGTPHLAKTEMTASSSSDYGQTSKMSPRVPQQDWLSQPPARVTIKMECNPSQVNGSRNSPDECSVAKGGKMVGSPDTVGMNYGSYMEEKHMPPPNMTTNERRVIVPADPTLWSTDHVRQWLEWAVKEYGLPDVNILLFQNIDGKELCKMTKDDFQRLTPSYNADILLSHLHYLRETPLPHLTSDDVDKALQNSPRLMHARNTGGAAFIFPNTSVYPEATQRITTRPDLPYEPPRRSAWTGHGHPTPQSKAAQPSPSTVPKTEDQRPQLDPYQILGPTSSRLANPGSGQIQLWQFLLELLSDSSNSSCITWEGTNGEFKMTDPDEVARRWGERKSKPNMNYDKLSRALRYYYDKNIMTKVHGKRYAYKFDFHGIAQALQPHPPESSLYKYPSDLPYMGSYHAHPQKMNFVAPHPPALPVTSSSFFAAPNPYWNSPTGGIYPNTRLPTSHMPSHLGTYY
# Outline: as §1
# ELF1 = ELF1 (Homo sapiens, UniProt P32519 1-619); conditions: protein: recombinant; tags: N-terminal GST; dsDNA, one strand shown
# Chain of ELF1 (P32519 whole entry): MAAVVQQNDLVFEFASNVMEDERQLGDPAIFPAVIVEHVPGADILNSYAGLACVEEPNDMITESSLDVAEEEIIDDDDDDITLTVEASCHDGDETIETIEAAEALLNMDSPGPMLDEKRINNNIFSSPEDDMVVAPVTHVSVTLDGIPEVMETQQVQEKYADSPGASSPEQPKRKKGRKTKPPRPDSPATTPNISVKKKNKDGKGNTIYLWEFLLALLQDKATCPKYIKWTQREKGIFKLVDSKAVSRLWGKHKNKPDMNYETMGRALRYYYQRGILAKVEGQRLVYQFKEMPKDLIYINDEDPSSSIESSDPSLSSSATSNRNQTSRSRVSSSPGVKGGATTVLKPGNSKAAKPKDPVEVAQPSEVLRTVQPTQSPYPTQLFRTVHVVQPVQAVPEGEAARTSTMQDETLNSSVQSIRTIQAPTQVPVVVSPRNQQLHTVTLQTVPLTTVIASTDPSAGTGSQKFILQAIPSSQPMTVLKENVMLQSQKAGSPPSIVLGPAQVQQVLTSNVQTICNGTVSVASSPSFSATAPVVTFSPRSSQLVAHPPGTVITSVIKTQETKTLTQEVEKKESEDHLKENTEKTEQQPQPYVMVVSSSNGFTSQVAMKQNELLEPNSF
# Outline: as §1
# SPI1 = SPI1 (Homo sapiens, UniProt P17947 1-270); conditions: protein: recombinant; tags: N-terminal GST; dsDNA, one strand shown
# Outline: as §1
# SPIB = SPIB (Homo sapiens, UniProt Q01892 1-262); conditions: protein: recombinant; tags: N-terminal GST; dsDNA, one strand shown
# Chain of SPIB (Q01892 whole entry): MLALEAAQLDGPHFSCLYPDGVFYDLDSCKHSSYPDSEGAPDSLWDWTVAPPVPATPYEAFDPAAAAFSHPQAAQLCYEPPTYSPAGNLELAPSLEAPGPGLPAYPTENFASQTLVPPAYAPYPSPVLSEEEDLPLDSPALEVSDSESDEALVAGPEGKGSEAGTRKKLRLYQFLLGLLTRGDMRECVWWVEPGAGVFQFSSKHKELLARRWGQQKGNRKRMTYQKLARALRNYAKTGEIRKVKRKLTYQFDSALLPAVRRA
# Outline: as §1
# ETV5 = ETV5 (Homo sapiens, UniProt P41161 1-510); conditions: protein: recombinant; tags: N-terminal GST; dsDNA, one strand shown
# Chain of ETV5 (P41161 whole entry): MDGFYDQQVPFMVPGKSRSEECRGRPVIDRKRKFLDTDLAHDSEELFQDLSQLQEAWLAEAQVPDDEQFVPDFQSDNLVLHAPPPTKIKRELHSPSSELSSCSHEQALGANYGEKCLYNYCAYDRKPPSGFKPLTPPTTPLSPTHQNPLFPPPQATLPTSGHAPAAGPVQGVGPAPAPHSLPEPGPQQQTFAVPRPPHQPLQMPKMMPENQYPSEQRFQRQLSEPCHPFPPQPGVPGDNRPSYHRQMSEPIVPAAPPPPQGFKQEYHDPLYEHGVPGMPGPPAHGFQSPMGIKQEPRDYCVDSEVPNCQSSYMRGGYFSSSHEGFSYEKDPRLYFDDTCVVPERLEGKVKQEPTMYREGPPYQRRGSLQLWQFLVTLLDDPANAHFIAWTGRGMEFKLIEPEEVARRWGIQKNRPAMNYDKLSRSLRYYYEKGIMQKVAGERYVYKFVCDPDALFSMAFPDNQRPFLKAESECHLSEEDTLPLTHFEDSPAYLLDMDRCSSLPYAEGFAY
# Outline: as §1
# HSF1 = HSF1 (Homo sapiens, UniProt Q00613 1-529); conditions: protein: recombinant; tags: N-terminal GST; chain copies: 3; dsDNA, one strand shown
# Chain of HSF1 (Q00613 whole entry): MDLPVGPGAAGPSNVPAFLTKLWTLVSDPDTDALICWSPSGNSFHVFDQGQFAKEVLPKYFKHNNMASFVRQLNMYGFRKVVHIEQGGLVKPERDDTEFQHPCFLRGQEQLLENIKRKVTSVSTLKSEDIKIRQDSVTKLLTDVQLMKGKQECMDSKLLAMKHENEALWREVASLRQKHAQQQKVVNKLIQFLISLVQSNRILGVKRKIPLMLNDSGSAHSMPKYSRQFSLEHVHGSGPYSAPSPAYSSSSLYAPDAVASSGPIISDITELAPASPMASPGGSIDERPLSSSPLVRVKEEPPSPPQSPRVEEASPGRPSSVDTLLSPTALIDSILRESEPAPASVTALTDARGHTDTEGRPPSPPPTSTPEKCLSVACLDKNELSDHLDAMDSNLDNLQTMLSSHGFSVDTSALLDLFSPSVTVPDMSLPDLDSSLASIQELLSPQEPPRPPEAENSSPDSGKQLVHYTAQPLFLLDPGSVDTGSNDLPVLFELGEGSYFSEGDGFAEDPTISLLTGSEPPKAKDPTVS
# Outline: as §1
# ELF4 = ELF4 (Homo sapiens, UniProt Q99607 1-663); conditions: protein: recombinant; tags: N-terminal GST; dsDNA, one strand shown
# Chain of ELF4 (Q99607 whole entry): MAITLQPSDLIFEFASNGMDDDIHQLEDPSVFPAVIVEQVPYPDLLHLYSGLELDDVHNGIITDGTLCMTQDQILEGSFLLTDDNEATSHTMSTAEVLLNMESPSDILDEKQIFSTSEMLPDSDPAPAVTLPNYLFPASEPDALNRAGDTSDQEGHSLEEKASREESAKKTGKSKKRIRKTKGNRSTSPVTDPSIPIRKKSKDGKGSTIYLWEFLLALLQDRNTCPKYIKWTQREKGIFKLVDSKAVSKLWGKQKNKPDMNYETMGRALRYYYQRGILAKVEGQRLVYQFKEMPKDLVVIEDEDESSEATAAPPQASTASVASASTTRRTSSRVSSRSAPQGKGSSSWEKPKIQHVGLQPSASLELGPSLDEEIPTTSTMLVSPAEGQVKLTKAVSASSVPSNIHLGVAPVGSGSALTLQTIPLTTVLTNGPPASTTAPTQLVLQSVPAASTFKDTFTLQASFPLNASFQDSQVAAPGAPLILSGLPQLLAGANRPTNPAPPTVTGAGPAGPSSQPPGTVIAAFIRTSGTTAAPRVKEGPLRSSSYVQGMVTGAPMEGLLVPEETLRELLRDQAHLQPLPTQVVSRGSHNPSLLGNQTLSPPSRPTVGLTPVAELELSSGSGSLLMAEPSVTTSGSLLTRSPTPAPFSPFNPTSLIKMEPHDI
# Outline: as §1
# ELK4 = target: T5, ELK4 (Homo sapiens, UniProt P28324-2 1-405); conditions: protein: recombinant; tags: N-terminal GST; dsDNA, one strand shown
# T5 sequence: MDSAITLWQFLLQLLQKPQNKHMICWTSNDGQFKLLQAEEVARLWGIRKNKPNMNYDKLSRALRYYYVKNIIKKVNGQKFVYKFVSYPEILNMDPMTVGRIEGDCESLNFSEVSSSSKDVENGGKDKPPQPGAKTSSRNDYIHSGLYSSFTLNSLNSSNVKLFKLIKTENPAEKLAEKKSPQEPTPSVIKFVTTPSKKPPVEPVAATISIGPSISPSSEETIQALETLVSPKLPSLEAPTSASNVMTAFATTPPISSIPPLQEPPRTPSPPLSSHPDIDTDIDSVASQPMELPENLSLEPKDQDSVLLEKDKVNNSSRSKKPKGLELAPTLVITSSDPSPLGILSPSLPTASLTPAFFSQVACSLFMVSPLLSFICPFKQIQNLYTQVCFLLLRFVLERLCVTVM
# Outline: as §1
# ETV2 = target: T6, ETV2 (Homo sapiens, UniProt O00321 1-342); conditions: protein: recombinant; tags: N-terminal GST; dsDNA, one strand shown
# T6 sequence: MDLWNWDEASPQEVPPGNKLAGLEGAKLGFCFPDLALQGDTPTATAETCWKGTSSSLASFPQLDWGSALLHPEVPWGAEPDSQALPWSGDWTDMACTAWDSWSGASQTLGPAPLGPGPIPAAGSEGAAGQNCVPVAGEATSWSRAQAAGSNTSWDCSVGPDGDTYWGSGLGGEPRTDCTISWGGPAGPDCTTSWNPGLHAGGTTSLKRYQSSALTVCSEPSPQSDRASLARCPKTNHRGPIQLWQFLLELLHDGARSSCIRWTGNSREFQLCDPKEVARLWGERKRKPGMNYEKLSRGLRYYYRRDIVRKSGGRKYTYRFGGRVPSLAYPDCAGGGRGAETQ
# Outline: as §1
# ELF3 = target: T7, ELF3 (Homo sapiens, UniProt P78545 1-371); conditions: protein: recombinant; tags: N-terminal GST; dsDNA, one strand shown
# T7 sequence: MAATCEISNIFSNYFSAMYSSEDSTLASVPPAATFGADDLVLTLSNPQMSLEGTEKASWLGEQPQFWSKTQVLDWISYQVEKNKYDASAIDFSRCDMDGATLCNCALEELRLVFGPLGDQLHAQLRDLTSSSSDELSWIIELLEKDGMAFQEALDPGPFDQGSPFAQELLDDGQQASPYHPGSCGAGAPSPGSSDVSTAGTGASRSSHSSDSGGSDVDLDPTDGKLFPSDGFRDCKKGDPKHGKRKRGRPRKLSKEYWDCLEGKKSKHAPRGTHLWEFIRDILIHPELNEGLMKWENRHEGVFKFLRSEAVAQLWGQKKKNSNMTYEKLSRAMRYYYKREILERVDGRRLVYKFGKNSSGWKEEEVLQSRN
# Outline: as §1
# CRX = CRX (Homo sapiens, UniProt O43186 1-299); conditions: protein: recombinant; tags: N-terminal GST; dsDNA, one strand shown
# Chain of CRX (O43186 whole entry): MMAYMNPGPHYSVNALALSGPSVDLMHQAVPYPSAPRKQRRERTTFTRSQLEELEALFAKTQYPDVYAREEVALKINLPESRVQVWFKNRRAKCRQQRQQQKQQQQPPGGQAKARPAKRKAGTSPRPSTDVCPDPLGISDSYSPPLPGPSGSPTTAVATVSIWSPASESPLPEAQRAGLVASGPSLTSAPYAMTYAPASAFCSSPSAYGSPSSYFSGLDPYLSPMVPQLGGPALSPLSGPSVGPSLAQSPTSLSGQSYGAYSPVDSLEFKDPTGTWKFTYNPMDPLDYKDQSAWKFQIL
# Outline: as §1
# ETV1 = ETV1 (Homo sapiens, UniProt P50549 1-477); conditions: protein: recombinant; tags: N-terminal GST; dsDNA, one strand shown
# Chain of ETV1 (P50549 whole entry): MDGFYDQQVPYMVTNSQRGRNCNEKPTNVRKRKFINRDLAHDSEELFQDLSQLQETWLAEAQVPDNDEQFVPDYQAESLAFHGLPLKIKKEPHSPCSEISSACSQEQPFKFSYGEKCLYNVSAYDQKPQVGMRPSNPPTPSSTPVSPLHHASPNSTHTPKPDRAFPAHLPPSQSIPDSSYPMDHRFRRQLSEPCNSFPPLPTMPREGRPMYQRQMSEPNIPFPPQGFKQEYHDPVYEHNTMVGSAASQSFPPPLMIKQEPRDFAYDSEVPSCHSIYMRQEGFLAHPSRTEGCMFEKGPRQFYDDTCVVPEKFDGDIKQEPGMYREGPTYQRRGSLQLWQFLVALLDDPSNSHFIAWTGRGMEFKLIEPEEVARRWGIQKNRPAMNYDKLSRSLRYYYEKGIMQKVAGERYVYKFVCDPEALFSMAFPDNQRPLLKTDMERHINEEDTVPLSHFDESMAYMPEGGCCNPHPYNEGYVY
# Outline: as §1
# EHF = target: T8, EHF (Homo sapiens, UniProt Q9NZC4 1-300); conditions: protein: recombinant; tags: N-terminal GST; dsDNA, one strand shown
# T8 sequence: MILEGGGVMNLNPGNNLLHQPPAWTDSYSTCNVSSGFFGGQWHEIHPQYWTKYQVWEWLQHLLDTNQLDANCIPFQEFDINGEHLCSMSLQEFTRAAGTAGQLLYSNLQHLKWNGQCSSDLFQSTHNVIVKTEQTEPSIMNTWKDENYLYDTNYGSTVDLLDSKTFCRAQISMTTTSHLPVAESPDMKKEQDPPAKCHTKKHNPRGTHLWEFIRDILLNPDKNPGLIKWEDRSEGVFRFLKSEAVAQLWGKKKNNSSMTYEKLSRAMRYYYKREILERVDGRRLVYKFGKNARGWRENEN
# Outline: as §1
# ELK3 = target: T9, ELK3 (Homo sapiens, UniProt P41970 1-407); conditions: protein: recombinant; tags: N-terminal GST; dsDNA, one strand shown
# T9 sequence: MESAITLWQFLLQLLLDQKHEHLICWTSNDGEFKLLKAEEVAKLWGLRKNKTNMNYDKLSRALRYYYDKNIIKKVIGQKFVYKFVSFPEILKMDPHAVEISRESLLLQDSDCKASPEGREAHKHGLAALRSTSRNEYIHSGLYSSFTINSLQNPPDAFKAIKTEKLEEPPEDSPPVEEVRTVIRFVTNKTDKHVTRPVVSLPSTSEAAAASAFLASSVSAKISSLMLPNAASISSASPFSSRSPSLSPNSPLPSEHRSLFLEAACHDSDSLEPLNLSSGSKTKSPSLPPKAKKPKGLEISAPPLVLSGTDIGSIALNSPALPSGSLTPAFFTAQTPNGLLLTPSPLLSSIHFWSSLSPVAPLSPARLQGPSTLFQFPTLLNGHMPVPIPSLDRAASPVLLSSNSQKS
# Outline: as §1
# FEV = target: T10, FEV (Homo sapiens, UniProt Q99581 1-238); conditions: protein: recombinant; tags: N-terminal GST; dsDNA, one strand shown
# T10 sequence: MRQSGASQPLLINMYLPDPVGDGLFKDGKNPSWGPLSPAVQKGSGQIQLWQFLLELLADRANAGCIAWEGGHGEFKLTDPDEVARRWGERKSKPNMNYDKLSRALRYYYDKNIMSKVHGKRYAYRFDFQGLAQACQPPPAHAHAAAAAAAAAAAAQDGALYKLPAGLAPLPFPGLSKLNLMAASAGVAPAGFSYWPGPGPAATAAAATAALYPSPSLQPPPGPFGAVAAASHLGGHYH
# Outline: as §1
Sequence,binding signal (FLI1),binding signal (ELK1),binding signal (GABPA),binding signal (ERG),binding signal (ELF1),binding signal (SPI1),binding signal (SPIB),binding signal (ETV5),binding signal (HSF1),binding signal (ELF4),binding signal (ELK4),binding signal (ETV2),binding signal (ELF3),binding signal (CRX),binding signal (ETV1),binding signal (EHF),binding signal (ELK3),binding signal (FEV)
AGGTAT,"1.06 fold enrichment (6-mer frequency, TF over GST control)","1.06 fold enrichment (6-mer frequency, TF over GST control)","1.07 fold enrichment (6-mer frequency, TF over GST control)","1.04 fold enrichment (6-mer frequency, TF over GST control)","1.04 fold enrichment (6-mer frequency, TF over GST control)","1.04 fold enrichment (6-mer frequency, TF over GST control)","1 fold enrichment (6-mer frequency, TF over GST control)","1.02 fold enrichment (6-mer frequency, TF over GST control)","1.07 fold enrichment (6-mer frequency, TF over GST control)","1.02 fold enrichment (6-mer frequency, TF over GST control)","1.03 fold enrichment (6-mer frequency, TF over GST control)","1.03 fold enrichment (6-mer frequency, TF over GST control)","1.12 fold enrichment (6-mer frequency, TF over GST control)","1.05 fold enrichment (6-mer frequency, TF over GST control)","1.02 fold enrichment (6-mer frequency, TF over GST control)",–,–,–
TCAAAG,"1.08 fold enrichment (6-mer frequency, TF over GST control)","1.01 fold enrichment (6-mer frequency, TF over GST control)","1.13 fold enrichment (6-mer frequency, TF over GST control)","1.09 fold enrichment (6-mer frequency, TF over GST control)","1.19 fold enrichment (6-mer frequency, TF over GST control)","1.1 fold enrichment (6-mer frequency, TF over GST control)","1.11 fold enrichment (6-mer frequency, TF over GST control)","1.08 fold enrichment (6-mer frequency, TF over GST control)","1.17 fold enrichment (6-mer frequency, TF over GST control)","1.14 fold enrichment (6-mer frequency, TF over GST control)","1.21 fold enrichment (6-mer frequency, TF over GST control)","1.03 fold enrichment (6-mer frequency, TF over GST control)","1.16 fold enrichment (6-mer frequency, TF over GST control)","1.32 fold enrichment (6-mer frequency, TF over GST control)","1.13 fold enrichment (6-mer frequency, TF over GST control)","1.02 fold enrichment (6-mer frequency, TF over GST control)","1.15 fold enrichment (6-mer frequency, TF over GST control)","1.1 fold enrichment (6-mer frequency, TF over GST control)"
